Among the data in PubChem BioAssay (NCATS) are Potency values, retold here.

Assay [1] is described as follows: qHTS of pediatric cancer cell lines to identify multiple opportunities for drug repurposing: Primary screen for A673 cells (AID 1347092). Note: nearly all actives have a fitted effect of over 45% in size. Note: potency is the fitted concentration of half-maximal effect. Put shortly:
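A673 cells (500-1,000 cells/well) were treated 48 hours at 37 degrees C with compounds at 11-point (0.78 nM to 46 µM) or 8-point (0.59 nM to 46 µM) dilutions. Viability read by CellTiter-Glo luminescence; concentration-response curves fitted.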
(Quantitative high-throughput screening tests each substance at several concentrations.)

A short description of assay [2]: qHTS of pediatric cancer cell lines to identify multiple opportunities for drug repurposing: Primary screen for SK-N-MC cells (AID 1347093). Note: potency is the fitted concentration of half-maximal effect. An outline of the steps: (§1)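 Metabolically active cells were quantified by ATP-dependent luminescence (CellTiter-Glo, 15 min at room temperature) following 48 h treatment. Cells had been plated at 500-1,000 per well and settled for 5 h beforehand.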

A short description of assay [3]: qHTS of pediatric cancer cell lines to identify multiple opportunities for drug repurposing: Primary screen for BT-37 cells (AID 1347094). Note: potency is the fitted concentration of half-maximal effect. Put shortly:
(§2)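 Phenotypic viability qHTS, 48 h compound exposure, CellTiter-Glo luminescence read-out; multi-concentration dosing so that potency and efficacy derive directly from the primary screen's curves.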

The nature of assay [4]: qHTS of pediatric cancer cell lines to identify multiple opportunities for drug repurposing: Primary screen for NB-EBc1 cells (AID 1347095). Note: potency is the fitted concentration of half-maximal effect. Put shortly: as §2
The nature of assay [5]: qHTS of pediatric cancer cell lines to identify multiple opportunities for drug repurposing: Primary screen for U-2 OS cells (AID 1347096). Note: nearly all actives have a fitted effect of over 50% in size. Put shortly: (§3)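 Cells (500-1,000/well) in growth media were settled 5 h at 37 degrees C, then given compounds for 48 h. Viability was read as CellTiter-Glo luminescence. Primary runs used MIPE at 11 points (0.78 nM-46 µM) and NPC at 8 points (0.59 nM-46 µM); follow-ups used 11 points.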

Assay [6] is described as follows: qHTS of pediatric cancer cell lines to identify multiple opportunities for drug repurposing: Primary screen for Saos-2 cells (AID 1347097). Note: nearly all actives have a fitted effect of over 40% in size. An outline of the steps: as §2
Assay [7] in a line: qHTS of pediatric cancer cell lines to identify multiple opportunities for drug repurposing: Primary screen for SK-N-SH cells (AID 1347098). Note: nearly all actives have a fitted effect of over 65% in size. Note: potency is the fitted concentration of half-maximal effect. An outline of the steps:
(§4)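 Cells (500-1,000/well) rested 5 h, then received compounds for 48 h; metabolically active cells were measured by CellTiter-Glo luminescence. Final concentrations spanned up to 46 µM (MIPE, 11-point) or 0.59 nM-46 µM (NPC, 8-point) in primary screens, 11-point in follow-ups.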

The nature of assay [8]: qHTS of pediatric cancer cell lines to identify multiple opportunities for drug repurposing: Primary screen for NB1643 cells (AID 1347099). Note: nearly all actives have a fitted effect of over 50% in size. Note: potency is the fitted concentration of half-maximal effect. Put shortly: as §2
Assay [9] in a line: qHTS of pediatric cancer cell lines to identify multiple opportunities for drug repurposing: Primary screen for LAN-5 cells (AID 1347100). An outline of the steps: as §3
A short description of assay [10]: qHTS of pediatric cancer cell lines to identify multiple opportunities for drug repurposing: Primary screen for BT-12 cells (AID 1347101). Note: nearly all actives have a fitted effect of over 25% in size. An outline of the steps: as §4
Assay [11] is described as follows: qHTS of pediatric cancer cell lines to identify multiple opportunities for drug repurposing: Primary screen for Rh18 cells (AID 1347102). Note: nearly all actives have a fitted effect of over 65% in size. An outline of the steps: as §3
Assay [12] can be described thus: qHTS of pediatric cancer cell lines to identify multiple opportunities for drug repurposing: Primary screen for OHS-50 cells (AID 1347103). Note: nearly all actives have a fitted effect of over 40% in size. An outline of the steps:
as §4

Assay [13] can be described thus: qHTS of pediatric cancer cell lines to identify multiple opportunities for drug repurposing: Primary screen for RD cells (AID 1347104). Note: nearly all actives have a fitted effect of over 55% in size. Put shortly:
as §2

Assay [14] in a line: qHTS of pediatric cancer cell lines to identify multiple opportunities for drug repurposing: Primary screen for MG 63 (6-TG R) cells (AID 1347105). Note: nearly all actives have a fitted effect of over 50% in size. Put shortly:
as §2

Assay [15] can be described thus: qHTS of pediatric cancer cell lines to identify multiple opportunities for drug repurposing: Primary screen for Rh30 cells (AID 1347107). Note: series mostly up to about 46 µM; nearly all actives have a fitted effect of over 75% in size. Put shortly: as §3
A short description of assay [16]: qHTS of pediatric cancer cell lines to identify multiple opportunities for drug repurposing: Confirmatory screen for SK-N-MC cells (AID 1347111).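 Note: potency is the fitted concentration of half-maximal effect; cells exposed to compound for 48 h before the readout; nearly all actives have a fitted effect of over 70% in size.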 Put shortly: as §1
The nature of assay [17]: qHTS of pediatric cancer cell lines to identify multiple opportunities for drug repurposing: Confirmatory screen for BT-12 cells (AID 1347112). Note: nearly all actives have a fitted effect of over 55% in size. Put shortly: as §3
The nature of assay [18]: qHTS of pediatric cancer cell lines to identify multiple opportunities for drug repurposing: Primary screen for control Hh wild type fibroblast cells (AID 1347106). Note: nearly all actives have a fitted effect of over 55% in size. Note: potency is the fitted concentration of half-maximal effect. An outline of the steps: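 Viability after 48 h compound treatment at 37C, 500-1,000 cells/well, read as ATP luminescence with CellTiter-Glo. Primary screens used 11-point (MIPE, 0.78 nM-46 µM) or 8-point (NPC, 0.59 nM-46 µM) final concentrations; follow-up screens used 11-point dilutions.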

A short description of assay [19]: qHTS of pediatric cancer cell lines to identify multiple opportunities for drug repurposing: Primary screen for Rh41 cells (AID 1347108).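 Note: series mostly up to about 46 µM; luminescence drop marks cytotoxic hits; nearly all actives have a fitted effect of over 70% in size.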 An outline of the steps:
as §2

The nature of assay [20]: qHTS of pediatric cancer cell lines to identify multiple opportunities for drug repurposing: Confirmatory screen for NB1643 cells (AID 1347109). Note: nearly all actives have a fitted effect of over 45% in size. Put shortly:
as §3

Records with an inconclusive call do not appear. Calls of active or inactive are those of the source. Calls come from the whole dose curve; as a rule, active = well fitted curve in the direction sought with a large enough effect; inconclusive = small, poorly fitted or top-dose-only effect, or another doubt; inactive = no such curve, though single readings can be large; an effect the other way counts as inactive or inconclusive.

Consider `NC(=O)c1ccc(I)c([N+](=O)[O-])c1`, for which the Potency is 18.7 µM (active) in [1], 3.72 µM (active) in [2] and 55.1 µM (active) in [16]. Also, the Potency entry in assay [3], in assay [4], in assay [5], in assay [6], in assay [7] and in [8] was “inactive” each time. The Potency result in assay [9], in assay [10], in assay [11], in assay [12], in [13] and in [14] was “inactive” in each case. Besides, the Potency result in [15] and in assay [17] was “inactive” in each case.
On to `CC(C)OC(=O)C1=CN(C(=O)c2ccc(F)c(F)c2)CC(C)(C)c2c1[nH]c1ccccc21`, for which the Potency result in assay [1], in assay [3], in assay [4], in [5], in assay [7] and in [9] was “inactive” each time. Also, the Potency result in assay [10], in assay [11], in assay [12], in assay [13], in assay [14] and in assay [18] was “inactive” each time. The Potency entry in [15] and in assay [19] was “inactive” in each case. Moreover, the Potency in assay [2] was 26.4 µM (active).
As for `CCc1ccc(CCOc2ccc(CC3SC(=O)NC3=O)cc2)nc1` (stereo unspecified), the Potency entry in assay [1], in [2], in assay [3], in assay [4], in assay [5] and in [6] was “inactive” each time. The Potency result in [7], in assay [8], in [9], in assay [10], in assay [11] and in [12] was “inactive” throughout. Also, the Potency result in assay [13], in assay [14], in [18], in [15] and in [19] was “inactive” throughout.
For `Cc1cccc(-c2nn(C(=S)Nc3ccccc3)cc2-c2ccnc3ccccc23)n1`, the Potency entry in assay [1], in [2], in assay [3], in assay [4], in assay [5] and in [7] was “inactive” in each case. Moreover, the Potency result in [8], in [9], in assay [11], in assay [13], in [14] and in assay [18] was “inactive” each time. In addition, the Potency result in assay [15] and in [19] was “inactive” in each case.
Consider `CNC(=O)c1ccc(N2C(=S)N(c3ccc(C#N)c(C(F)(F)F)c3)C(=O)C2(C)C)cc1F`, for which the Potency entry in [1], in assay [2], in assay [3], in assay [4], in assay [5] and in assay [6] was “inactive” each time. Moreover, the Potency entry in [8], in assay [9], in [11], in assay [13], in [14] and in assay [18] was “inactive” in each case. The Potency entry in assay [15] and in [19] was “inactive” each time.
As for `OC(CCN1CCCCC1)(c1ccccc1)C1CC2C=CC1C2` (stereo unspecified), the Potency entry in [1], in assay [2], in [3], in assay [4], in assay [5] and in assay [6] was “inactive” each time. Further, the Potency result in assay [7], in assay [8], in [9], in assay [10], in [11] and in assay [12] was “inactive” throughout. In addition, the Potency result in assay [13], in assay [14], in assay [18], in assay [15] and in [19] was “inactive” throughout.
Consider `CC1(C)SCCN(S(=O)(=O)c2ccc(OCC#CCO)cc2)[C@@H]1C(=O)NO`, for which the Potency result in assay [1], in [2], in assay [3], in assay [4], in [5] and in assay [6] was “inactive” in each case. The Potency entry in assay [8], in [9], in assay [10], in [11], in [12] and in [13] was “inactive” each time. Moreover, the Potency entry in assay [14], in assay [18], in [15] and in assay [19] was “inactive” each time.
Take `COc1cc2c(cc1OC)CN(CCc1ccc(NC(=O)c3cccc4c(=O)c5cccc(OC)c5[nH]c34)cc1)CC2`: the Potency is 4.69 µM (active) in assay [1], 10.5 µM (active) in [2], 12.1 µM (active) in assay [7] and 7.43 µM (active) in assay [8]. The Potency result in [3], in assay [4], in assay [5], in assay [6], in [9] and in [10] was “inactive” each time. In addition, the Potency entry in assay [11], in assay [12], in [14] and in [18] was “inactive” each time.
Turning to `O=c1n(CCCN2CCN(c3cccc(Cl)c3)CC2)nc2ccccn12`, the Potency result in assay [1], in assay [2], in [3], in assay [4], in assay [5] and in [6] was “inactive” in each case. Also, the Potency result in assay [7], in assay [8], in assay [9], in assay [10], in assay [11] and in assay [12] was “inactive” in each case. In addition, the Potency result in assay [13], in assay [14], in [18], in assay [15] and in [19] was “inactive” each time.
Turning to `C[C@]12CCC(=O)C=C1CC[C@@H]1[C@@H]2[C@@H](O)C[C@@]2(C)[C@H]1CC[C@]2(O)C(=O)CO`, the Potency entry in assay [1], in assay [2], in [3], in assay [4], in assay [5] and in assay [6] was “inactive” throughout. Also, the Potency entry in assay [7], in [8], in [9], in [10], in assay [11] and in assay [12] was “inactive” each time. Further, the Potency result in assay [13], in assay [14], in [18], in [15] and in [19] was “inactive” each time.
For `CCC(C)n1ncn(-c2ccc(N3CCN(c4ccc(OC[C@H]5CO[C@](Cn6cncn6)(c6ccc(Cl)cc6Cl)O5)cc4)CC3)cc2)c1=O` (stereo partly specified), the Potency entry in assay [1], in assay [3], in assay [5], in assay [6], in [7] and in assay [8] was “inactive” in each case. In addition, the Potency entry in assay [11], in assay [14], in [18], in assay [15], in [19] and in assay [20] was “inactive” in each case. For the same molecule, the results for the Potency in assay [2], in assay [4] and in [16] were 1.48 µM (active), 1.05 µM (active) and 4.65 µM (active), respectively.
Turning to `CC(C[N+](C)(C)C)OC(N)=O` (stereo unspecified), the Potency entry in [1], in assay [2], in assay [3], in assay [4], in [5] and in [6] was “inactive” throughout. Further, the Potency result in assay [7], in assay [8], in [9], in [10], in [11] and in [12] was “inactive” throughout. Moreover, the Potency result in assay [13], in [14], in assay [18], in assay [15] and in assay [19] was “inactive” throughout.
On to `Cc1csc(NC(=O)c2sc3nc4c(c(C(F)(F)F)c3c2N)CCC4)n1`, for which the Potency is 1.18 µM (active) in [1], 8.63 µM (active) in [3] and 2.64 µM (active) in assay [18]. The Potency result in assay [2], in [4], in [5], in [6], in assay [9] and in assay [10] was “inactive” in each case. In addition, the Potency result in assay [11] and in assay [14] was “inactive” in each case.
